Broadly, the inhibition is the change of the read-out against control, counted positive when it falls.

We go through three molecules from ChEMBL document CHEMBL1961873, “Compounds: GSK PKIS; Assays: Nanosyn kinase panel” (2012).

Test [1] deals with T1, Serine/threonine-protein kinase D2 (Homo sapiens) (UniProt Q9BZL6).
T1 sequence (whole entry): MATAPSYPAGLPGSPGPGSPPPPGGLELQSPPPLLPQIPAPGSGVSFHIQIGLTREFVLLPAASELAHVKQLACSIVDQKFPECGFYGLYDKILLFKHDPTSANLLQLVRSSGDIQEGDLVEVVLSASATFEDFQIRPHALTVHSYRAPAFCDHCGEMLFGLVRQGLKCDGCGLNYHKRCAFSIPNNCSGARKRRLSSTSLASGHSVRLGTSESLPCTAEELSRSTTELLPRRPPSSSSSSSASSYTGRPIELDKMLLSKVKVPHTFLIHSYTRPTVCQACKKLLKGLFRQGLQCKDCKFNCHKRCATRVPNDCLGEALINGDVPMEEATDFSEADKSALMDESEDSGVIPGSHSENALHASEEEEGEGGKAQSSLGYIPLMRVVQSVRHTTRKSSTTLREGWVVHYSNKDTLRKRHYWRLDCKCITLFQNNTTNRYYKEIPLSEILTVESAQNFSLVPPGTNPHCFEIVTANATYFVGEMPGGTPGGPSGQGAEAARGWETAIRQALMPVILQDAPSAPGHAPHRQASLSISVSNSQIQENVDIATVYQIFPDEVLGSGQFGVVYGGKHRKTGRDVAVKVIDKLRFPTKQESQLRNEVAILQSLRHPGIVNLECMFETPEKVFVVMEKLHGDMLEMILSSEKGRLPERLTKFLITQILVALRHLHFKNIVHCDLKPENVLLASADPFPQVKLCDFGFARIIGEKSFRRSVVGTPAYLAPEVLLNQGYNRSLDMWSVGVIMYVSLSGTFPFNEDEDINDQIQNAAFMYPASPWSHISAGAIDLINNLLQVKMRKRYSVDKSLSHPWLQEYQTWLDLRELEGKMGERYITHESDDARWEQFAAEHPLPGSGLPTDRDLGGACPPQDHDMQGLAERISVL
The following applies: at 1 µM.

Test [2] addresses T2, Serine/threonine-protein kinase D3 (Homo sapiens) (UniProt O94806).
T2 sequence (whole entry): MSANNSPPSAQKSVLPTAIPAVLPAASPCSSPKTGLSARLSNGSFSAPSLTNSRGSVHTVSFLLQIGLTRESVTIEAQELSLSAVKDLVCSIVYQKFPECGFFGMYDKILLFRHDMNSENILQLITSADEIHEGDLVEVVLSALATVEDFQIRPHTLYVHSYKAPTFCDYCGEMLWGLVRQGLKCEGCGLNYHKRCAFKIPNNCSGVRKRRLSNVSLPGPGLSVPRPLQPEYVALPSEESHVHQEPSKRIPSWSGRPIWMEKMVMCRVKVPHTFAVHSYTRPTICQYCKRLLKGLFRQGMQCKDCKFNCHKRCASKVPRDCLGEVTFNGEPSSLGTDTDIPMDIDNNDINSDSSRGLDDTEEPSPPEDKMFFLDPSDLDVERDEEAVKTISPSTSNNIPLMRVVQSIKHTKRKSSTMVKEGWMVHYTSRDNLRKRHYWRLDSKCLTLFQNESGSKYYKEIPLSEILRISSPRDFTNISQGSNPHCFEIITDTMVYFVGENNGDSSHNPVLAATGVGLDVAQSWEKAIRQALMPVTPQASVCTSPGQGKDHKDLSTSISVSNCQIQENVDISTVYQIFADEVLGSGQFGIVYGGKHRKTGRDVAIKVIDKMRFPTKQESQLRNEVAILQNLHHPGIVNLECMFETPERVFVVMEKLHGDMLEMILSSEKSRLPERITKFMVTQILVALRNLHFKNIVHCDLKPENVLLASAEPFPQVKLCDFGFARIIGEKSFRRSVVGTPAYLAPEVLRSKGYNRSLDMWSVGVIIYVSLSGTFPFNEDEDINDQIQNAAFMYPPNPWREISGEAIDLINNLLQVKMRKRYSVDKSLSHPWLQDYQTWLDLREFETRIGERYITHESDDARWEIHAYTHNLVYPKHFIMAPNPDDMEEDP
The following applies: at 0.1 µM.

Test [3] deals with T2, Serine/threonine-protein kinase D3 (Homo sapiens). The following applies: at 1 µM.
Test [4] has as its target T3, cGMP-dependent protein kinase 1 (Homo sapiens) (UniProt Q13976).
T3 sequence (whole entry): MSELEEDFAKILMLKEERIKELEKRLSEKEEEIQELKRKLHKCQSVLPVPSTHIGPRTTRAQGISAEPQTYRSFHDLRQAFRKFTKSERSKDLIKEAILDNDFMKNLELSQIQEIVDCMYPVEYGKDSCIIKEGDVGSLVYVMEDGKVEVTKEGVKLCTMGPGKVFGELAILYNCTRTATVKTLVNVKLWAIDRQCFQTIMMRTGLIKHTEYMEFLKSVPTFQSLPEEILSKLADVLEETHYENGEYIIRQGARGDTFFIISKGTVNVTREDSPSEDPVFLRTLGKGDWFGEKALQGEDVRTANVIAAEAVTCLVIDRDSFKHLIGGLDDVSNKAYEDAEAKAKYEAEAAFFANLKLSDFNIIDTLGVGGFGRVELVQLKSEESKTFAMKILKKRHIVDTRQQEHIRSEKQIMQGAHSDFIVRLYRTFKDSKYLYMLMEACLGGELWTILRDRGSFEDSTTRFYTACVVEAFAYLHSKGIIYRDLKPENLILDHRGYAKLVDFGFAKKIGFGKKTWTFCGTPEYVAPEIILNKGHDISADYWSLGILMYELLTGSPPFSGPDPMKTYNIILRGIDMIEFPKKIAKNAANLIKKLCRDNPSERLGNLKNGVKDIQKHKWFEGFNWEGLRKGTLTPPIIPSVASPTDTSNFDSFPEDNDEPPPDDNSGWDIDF
The following applies: at 0.1 µM.

In test [5] the target is T3, cGMP-dependent protein kinase 1 (Homo sapiens). The following applies: at 1 µM.
The target of test [6] is T4, cGMP-dependent protein kinase 2 (Homo sapiens) (UniProt Q13237).
T4 sequence (whole entry): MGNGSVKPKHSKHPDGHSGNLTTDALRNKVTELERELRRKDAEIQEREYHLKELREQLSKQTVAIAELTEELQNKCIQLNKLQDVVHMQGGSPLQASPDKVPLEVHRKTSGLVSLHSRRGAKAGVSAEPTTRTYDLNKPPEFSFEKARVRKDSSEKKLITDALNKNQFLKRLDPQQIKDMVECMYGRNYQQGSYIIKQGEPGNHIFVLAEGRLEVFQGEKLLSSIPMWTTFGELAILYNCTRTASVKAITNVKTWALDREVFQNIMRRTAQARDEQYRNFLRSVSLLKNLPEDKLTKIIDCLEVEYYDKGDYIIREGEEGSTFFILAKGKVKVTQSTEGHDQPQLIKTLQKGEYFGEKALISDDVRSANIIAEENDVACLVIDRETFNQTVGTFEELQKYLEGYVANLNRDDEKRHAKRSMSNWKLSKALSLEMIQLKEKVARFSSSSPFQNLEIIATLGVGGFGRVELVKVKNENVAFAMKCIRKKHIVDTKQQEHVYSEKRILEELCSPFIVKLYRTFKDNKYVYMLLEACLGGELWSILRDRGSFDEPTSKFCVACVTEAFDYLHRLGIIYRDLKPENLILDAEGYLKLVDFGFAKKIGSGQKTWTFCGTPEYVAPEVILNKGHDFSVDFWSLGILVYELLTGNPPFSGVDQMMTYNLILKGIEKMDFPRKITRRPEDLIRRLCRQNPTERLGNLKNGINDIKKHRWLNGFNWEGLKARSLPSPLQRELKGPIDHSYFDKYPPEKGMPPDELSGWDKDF
The following applies: at 0.1 µM.

Test [7] addresses T4, cGMP-dependent protein kinase 2 (Homo sapiens). The following applies: at 1 µM.
Test [8] has as its target T5, cAMP-dependent protein kinase catalytic subunit PRKX (Homo sapiens) (UniProt P51817).
T5 sequence (whole entry): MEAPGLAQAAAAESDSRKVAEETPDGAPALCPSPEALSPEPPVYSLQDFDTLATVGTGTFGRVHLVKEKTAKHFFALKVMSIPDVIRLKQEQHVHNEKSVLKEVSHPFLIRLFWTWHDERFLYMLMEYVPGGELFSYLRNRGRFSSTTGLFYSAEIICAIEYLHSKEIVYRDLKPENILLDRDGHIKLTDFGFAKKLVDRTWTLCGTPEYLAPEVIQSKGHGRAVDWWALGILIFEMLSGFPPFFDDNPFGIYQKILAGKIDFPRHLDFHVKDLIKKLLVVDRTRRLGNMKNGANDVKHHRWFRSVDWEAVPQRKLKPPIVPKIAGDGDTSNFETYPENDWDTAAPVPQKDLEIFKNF
The following applies: at 0.1 µM.

Test [9] concerns the target T5, cAMP-dependent protein kinase catalytic subunit PRKX (Homo sapiens). The following applies: at 1 µM.
In test [10] the target is Rho-associated protein kinase 1 (Homo sapiens) (UniProt Q13464). The following applies: at 0.1 µM.
For test [11] the target is unchanged. The following applies: at 1 µM.
In test [12] the target is Rho-associated protein kinase 2 (Homo sapiens) (UniProt O75116). The following applies: at 0.1 µM.
Test [13] has the same target. The following applies: at 1 µM.
Test [14] concerns the target Ribosomal protein S6 kinase alpha-1 (Homo sapiens) (UniProt Q15418). The following applies: at 0.1 µM.
Test [15] shares this target. The following applies: at 1 µM.
Test [16] has as its target Ribosomal protein S6 kinase alpha-3 (Homo sapiens) (UniProt P51812). The following applies: at 0.1 µM.
Test [17] shares this target. The following applies: at 1 µM.
Test [18] has as its target Ribosomal protein S6 kinase alpha-2 (Homo sapiens) (UniProt Q15349). The following applies: at 0.1 µM.
For test [19] the target is unchanged. The following applies: at 1 µM.
The target of test [20] is Ribosomal protein S6 kinase alpha-6 (Homo sapiens) (UniProt Q9UK32). The following applies: at 0.1 µM.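 Also: reported value is the mean inhibition of RSK4, from the GSK PKIS kinase inhibitor screen.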
Ribosomal protein S6 kinase alpha-6 (Homo sapiens), sequence (Q9UK32 whole entry): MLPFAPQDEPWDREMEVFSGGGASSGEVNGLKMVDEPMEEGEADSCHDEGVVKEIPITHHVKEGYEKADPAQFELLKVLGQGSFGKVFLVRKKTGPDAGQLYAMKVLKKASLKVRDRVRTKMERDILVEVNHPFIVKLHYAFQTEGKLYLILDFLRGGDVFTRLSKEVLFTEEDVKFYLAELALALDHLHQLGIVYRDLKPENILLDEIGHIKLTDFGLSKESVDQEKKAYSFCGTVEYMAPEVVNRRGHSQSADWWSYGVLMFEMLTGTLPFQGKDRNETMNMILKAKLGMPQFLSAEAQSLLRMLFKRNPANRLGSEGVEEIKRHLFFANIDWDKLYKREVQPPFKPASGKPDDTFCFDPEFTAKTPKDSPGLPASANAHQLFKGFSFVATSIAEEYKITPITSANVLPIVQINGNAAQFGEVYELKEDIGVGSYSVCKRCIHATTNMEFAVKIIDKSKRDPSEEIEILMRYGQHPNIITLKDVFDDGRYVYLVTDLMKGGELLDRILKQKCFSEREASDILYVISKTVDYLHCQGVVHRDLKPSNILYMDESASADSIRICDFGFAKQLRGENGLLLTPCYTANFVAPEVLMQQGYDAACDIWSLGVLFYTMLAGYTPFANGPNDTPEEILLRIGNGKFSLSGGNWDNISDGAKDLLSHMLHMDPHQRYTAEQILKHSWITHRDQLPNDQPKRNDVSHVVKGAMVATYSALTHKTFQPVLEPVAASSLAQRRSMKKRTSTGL

Ribosomal protein S6 kinase alpha-3 (Homo sapiens), sequence (P51812 whole entry): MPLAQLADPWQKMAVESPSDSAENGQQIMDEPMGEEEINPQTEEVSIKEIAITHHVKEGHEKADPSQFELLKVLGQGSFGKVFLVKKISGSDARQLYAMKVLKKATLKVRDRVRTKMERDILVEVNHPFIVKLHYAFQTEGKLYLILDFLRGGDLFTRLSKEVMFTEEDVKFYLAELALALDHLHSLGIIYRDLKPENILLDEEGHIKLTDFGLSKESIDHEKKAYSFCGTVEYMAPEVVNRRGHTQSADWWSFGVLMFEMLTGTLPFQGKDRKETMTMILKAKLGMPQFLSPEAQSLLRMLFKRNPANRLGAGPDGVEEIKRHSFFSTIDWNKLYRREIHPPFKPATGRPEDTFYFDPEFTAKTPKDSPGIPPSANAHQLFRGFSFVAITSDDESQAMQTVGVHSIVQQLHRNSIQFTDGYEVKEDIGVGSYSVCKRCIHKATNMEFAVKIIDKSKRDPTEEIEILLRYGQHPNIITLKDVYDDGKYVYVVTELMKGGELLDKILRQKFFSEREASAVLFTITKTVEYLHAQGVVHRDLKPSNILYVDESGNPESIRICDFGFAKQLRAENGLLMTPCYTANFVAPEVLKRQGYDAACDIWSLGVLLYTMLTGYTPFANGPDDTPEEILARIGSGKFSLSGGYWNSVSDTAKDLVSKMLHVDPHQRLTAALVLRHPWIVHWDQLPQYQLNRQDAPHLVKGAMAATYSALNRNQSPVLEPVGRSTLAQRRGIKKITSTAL
Rho-associated protein kinase 1 (Homo sapiens), sequence (Q13464 2-1354 limits assumed): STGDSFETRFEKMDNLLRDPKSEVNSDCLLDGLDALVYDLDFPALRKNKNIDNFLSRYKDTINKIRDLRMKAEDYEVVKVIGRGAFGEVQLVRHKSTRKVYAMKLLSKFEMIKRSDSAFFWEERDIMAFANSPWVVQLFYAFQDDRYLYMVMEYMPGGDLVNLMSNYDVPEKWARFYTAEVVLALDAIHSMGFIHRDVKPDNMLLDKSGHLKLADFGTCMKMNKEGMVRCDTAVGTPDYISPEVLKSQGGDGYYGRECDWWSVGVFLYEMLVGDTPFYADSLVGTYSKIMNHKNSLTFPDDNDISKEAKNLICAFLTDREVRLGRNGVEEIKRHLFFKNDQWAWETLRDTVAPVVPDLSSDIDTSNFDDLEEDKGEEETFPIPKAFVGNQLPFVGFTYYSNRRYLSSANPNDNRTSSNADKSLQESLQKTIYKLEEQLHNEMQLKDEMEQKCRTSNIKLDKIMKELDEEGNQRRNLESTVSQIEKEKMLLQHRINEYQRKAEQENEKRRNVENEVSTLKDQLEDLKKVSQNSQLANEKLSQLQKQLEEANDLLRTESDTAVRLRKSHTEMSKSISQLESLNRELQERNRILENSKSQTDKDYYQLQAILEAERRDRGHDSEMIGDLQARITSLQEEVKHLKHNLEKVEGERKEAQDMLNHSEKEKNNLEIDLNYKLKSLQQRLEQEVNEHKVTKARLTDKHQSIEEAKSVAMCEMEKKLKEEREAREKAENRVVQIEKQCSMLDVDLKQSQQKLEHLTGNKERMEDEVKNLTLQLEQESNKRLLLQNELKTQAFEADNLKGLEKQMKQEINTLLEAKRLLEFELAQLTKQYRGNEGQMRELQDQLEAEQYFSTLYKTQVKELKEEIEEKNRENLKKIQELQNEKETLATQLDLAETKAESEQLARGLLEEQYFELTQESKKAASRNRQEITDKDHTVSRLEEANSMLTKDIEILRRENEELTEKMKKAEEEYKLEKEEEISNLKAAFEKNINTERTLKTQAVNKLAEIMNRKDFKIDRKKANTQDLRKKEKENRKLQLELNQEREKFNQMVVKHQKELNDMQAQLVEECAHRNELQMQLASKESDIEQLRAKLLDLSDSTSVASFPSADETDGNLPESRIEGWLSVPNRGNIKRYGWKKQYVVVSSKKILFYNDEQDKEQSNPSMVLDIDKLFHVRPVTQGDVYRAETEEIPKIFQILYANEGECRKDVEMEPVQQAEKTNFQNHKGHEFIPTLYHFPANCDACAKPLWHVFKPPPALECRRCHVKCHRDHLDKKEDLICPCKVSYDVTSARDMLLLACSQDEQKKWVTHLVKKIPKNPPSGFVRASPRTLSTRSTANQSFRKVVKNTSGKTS
Rho-associated protein kinase 2 (Homo sapiens), sequence (O75116 whole entry, looked up): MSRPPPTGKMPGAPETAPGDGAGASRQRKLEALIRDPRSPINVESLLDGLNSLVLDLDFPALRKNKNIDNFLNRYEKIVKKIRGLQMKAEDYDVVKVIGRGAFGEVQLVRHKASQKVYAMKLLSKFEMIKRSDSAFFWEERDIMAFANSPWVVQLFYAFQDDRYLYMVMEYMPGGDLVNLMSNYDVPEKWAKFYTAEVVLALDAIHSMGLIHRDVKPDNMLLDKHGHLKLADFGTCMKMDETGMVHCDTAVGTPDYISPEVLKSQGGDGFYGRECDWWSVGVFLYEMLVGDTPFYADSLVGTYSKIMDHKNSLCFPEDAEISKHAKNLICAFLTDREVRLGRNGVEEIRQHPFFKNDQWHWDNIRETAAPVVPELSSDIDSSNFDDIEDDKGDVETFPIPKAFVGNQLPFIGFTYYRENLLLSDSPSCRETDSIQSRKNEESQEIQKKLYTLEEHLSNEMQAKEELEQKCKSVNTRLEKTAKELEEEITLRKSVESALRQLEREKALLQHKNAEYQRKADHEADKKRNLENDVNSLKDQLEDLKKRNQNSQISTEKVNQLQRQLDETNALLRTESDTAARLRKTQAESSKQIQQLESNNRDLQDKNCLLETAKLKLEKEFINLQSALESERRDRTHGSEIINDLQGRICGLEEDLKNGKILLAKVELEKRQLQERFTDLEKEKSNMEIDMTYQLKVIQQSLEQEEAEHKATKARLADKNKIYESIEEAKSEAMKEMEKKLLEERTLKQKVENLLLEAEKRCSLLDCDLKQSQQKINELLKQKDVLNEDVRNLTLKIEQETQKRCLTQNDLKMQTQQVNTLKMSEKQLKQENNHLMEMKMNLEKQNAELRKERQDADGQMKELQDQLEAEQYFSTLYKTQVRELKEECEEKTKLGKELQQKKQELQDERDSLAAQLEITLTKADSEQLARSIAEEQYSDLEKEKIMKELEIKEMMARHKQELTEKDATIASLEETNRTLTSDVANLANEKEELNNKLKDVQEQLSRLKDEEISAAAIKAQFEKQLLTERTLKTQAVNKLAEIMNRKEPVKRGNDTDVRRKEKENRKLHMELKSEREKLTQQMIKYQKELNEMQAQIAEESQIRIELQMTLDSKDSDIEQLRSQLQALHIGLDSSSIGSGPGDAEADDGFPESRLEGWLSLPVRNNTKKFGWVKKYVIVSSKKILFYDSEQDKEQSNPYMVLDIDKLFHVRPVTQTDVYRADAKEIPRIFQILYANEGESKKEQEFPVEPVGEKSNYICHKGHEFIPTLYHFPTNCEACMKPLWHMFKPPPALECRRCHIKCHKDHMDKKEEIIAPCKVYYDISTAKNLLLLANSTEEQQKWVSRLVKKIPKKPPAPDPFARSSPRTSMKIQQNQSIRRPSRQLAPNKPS
Ribosomal protein S6 kinase alpha-1 (Homo sapiens), sequence (Q15418 whole entry): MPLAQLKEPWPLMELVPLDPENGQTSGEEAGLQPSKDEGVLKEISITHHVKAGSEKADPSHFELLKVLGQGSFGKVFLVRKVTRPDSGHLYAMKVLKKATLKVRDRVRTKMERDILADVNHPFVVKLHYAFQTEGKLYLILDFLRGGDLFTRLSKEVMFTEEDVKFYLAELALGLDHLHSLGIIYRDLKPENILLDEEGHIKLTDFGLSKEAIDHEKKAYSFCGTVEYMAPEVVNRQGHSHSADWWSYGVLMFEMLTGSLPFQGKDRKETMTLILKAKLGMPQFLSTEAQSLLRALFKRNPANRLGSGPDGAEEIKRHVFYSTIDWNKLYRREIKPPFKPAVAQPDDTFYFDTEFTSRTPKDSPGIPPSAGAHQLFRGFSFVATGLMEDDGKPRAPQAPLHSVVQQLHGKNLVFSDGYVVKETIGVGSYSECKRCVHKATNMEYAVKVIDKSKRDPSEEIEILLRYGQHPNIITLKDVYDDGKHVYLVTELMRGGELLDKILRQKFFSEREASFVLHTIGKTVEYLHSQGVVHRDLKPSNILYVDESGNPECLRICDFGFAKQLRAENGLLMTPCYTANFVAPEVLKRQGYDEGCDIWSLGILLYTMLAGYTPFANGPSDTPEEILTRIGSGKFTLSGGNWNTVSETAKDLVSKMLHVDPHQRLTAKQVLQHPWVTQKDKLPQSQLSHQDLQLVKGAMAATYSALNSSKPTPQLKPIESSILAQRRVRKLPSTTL

With `CCn1c(-c2nonc2N)nc2c(C#CC(C)(C)O)nc(CN3CCCC3)cc21`, the inhibition was found to be 6.86% in test [1]; 1.31% in test [2]; 6.41% in test [3]; 4.4% in test [4]; 10.7% in test [5]; 5.6% in test [6]. For the same molecule, the inhibition in [7] stood at 37.8%; in test [8], 10.5%; in test [9], 42%; in test [10], 0.15%; in test [11], 0.94%; in test [12] it was 0.14%. For the same molecule, the inhibition is 1.51% in test [13]; 2.05% in test [14]; 1.13% in test [15]; 1.08% in test [16]; 2.37% in test [17]; -0.08% in test [18]. The values for the inhibition in test [19] and in test [20] were 0.59% and 0.28%, respectively.
With `Cc1ccc(C(=O)NC2CCCCC2)cc1-c1ccc(C(=O)NCC2CC2)cc1`, the inhibition is 2.9% in test [1]; 2.25% in [2]; 2.53% in test [3]; 4.55% in [4]; 4.23% in [5]; 2.62% in test [6]. The inhibition in test [7] was found to be 2.94%; in test [8], 2.1%; in [9] it was 0.91%; in [10] it was 1.64%; in [11], 1.55%; in [12], 1.31%. The inhibition is 1.7% in [13]; 1.59% in test [14]; 0.15% in test [15]; 1.12% in test [16]; 0.57% in test [17]; -1.41% in [18]. Further, the inhibition is 0.27% in test [19] and -0.04% in [20].
`COc1cc2c(cc1Nc1nc(N3CCc4ccccc43)c3cc[nH]c3n1)N(C(=O)CN(C)C)CC2`: the inhibition is 3.6% in [1]; 1.51% in test [2]; 4.37% in [3]; 2.84% in test [4]; 2.75% in test [5]; 2.18% in [6]. For the same molecule, the inhibition in test [7] is 2.75%; in test [8] it was 0.6%; in test [9], -1.42%; in [10], 0.33%; in test [11], 1.14%; in test [12] it was 0.55%. Also, the inhibition in [13] was -1.46%; in [14], 0.16%; in [15], 0.41%; in [16] it was 0.21%; in test [17] it was -1.32%; in test [18] it was 0.86%. In addition, the inhibition in [19] was found to be 0.48%; in [20] it was 1.57%.
